Screening results (PubChem BioAssay)
CYP2C9 activ – human CYP2C9 activators, primary screen, biochemical, luminescence; recombinant CYP2C9, luciferin-H conversion; stronger effect = higher value; factor 1 = untreated enzyme, 0 = blocked; actives 1.4% (n = 96,000); activation factor at 5 µM; Cytochrome P450 2C9 (Homo sapiens), P11712;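 active = activation factor of 2 or more for CYP2C9 at a 5 µM dose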;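 also: 0 = sulfaphenazole-blocked wells and 1 = vehicle-only wells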
PLAP activator – PLAP enzyme activators, biochemical, luminescence, HTS; Alkaline phosphatase, placental type (Homo sapiens), P05187; purified PLAP enzyme, luminescent substrate read-out; stronger effect = higher value; activation fold at 20 µM; actives 1.2% (n = 96,000); AID 696, 2007; in the data active = activation fold above about 2
Target sequence (P05187 whole entry, looked up): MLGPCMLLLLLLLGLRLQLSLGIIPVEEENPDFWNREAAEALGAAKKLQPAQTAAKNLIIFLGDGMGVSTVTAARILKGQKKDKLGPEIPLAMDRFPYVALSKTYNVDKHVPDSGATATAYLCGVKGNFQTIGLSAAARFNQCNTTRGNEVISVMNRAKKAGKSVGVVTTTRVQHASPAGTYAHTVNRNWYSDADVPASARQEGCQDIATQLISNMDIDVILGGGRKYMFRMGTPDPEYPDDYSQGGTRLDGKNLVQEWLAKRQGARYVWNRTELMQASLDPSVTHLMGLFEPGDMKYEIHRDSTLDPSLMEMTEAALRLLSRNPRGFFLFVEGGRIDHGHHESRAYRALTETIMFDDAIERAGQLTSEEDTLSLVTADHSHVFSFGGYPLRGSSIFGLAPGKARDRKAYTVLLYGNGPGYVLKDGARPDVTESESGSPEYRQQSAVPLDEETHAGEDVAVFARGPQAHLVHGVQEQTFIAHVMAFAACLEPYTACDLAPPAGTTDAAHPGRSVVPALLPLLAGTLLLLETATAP
CYP2C9 inh – blockers of cytochrome P450 2C9 activity – biochemical, luminescence, ADME assay, primary screen. P11712. CYP2C9 Supersomes, luciferin-H conversion. inhibition, % at 5 µM. actives 20% (n = 96,000). AID 777, 2007;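 active = blocking of liver enzyme CYP2C9 beyond about 50% at 5 µM, limit read from the data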
CYP2C19 inhib – blockers of cytochrome P450 2C19 activity – biochemical, luminescence, ADME assay, primary screen | AID 778, 2007 | inhibition, % at 5 µM | actives 21% (n = 96,000) | CYP2C19 Supersomes, luciferin-H EGE luminescence, 30 min | P33261;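 active = CYP2C19 inhibition above a set limit at 5 µM in the primary screen, cut at about 50% in these data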;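 also: plate controls were negative control wells for no effect and 2.5 mM tranylcypromine positive control for full effect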
CYP2C19 act – human CYP2C19 activators, primary screen, biochemical, luminescence | recombinant CYP2C19, luciferin-H EGE luminescence; stronger effect = higher value; 0 = fully inhibited enzyme, 1 = untreated enzyme | 96,000 tested, under 10 active | Cytochrome P450 2C19 (Homo sapiens), P33261 | activation factor at 5 µM | AID 1025, 2008;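 active = activation factor of at least 2 at 5 µM in the primary screen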;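 also: 0 = wells with 2.5 mM tranylcypromine and 1 = vehicle-only wells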
* hit, by the source's call. Compounds with a hit are over-represented: about 31% of the library has one in this group of screens.

SMILES | CYP2C9 activ | PLAP activator | CYP2C9 inh | CYP2C19 inhib | CYP2C19 act
O=C1C2C3c4ccccc4C(c4ccccc43)[C@@H]2c2nc3ccccc3n21 (some centres undefined) | 0.8 | 0.9 | 15 | 5 | 0.9
CCCOC(=O)C1=C(C)NC2=C(C(=O)CCC2)C1c1ccc(N(C)C)cc1 (centres undefined) | 0.4 | 1.2 | 56* | 22 | 0.8
Nc1nnc(SCc2ccccc2F)n1-c1ccccc1 | 1.1 | 1.2 | -7 | 75* | 0.2
COc1ccc(-c2ccc(SCC(=O)NCc3ccco3)nn2)cc1 | 0.8 | 0.9 | 18 | 12 | 0.9
CCc1nc2oc3cc(OC)ccc3c(=O)c2c(=O)n1Cc1ccccc1 | 0.5 | 1.6 | 49 | 53* | 0.5
Cc1c(C)n(CC(O)CN2C(=O)c3ccccc3S2(=O)=O)c2ccccc12 (centres undefined) | 0 | 1.1 | 97* | 98* | 0
Cc1occc1C(=O)N1CCN(Cc2ccccc2)CC1 | 0.7 | 1.3 | 33 | 90* | 0.1
CCCCNC(=S)NC(=O)c1ccc(Cl)cc1Cl | 0.9 | 1.2 | 15 | 36 | 0.6
CC(=O)c1sc(NC(=O)c2ccccc2F)nc1C | 1.1 | 1.1 | -7 | 33 | 0.7
COc1ccccc1NC(=O)c1nn(C)cc1Br | 2.2* | 1 | -122 | 39 | 0.6
CC(=O)Nc1nc(SCc2ccc(Cl)cc2Cl)n[nH]1 | 1 | 1 | 0 | 19 | 0.8
O=C(C1CCCN1S(=O)(=O)c1cccc2cccnc12)N1CCc2ccccc21 (centres undefined) | 0.4 | 1.6 | 62* | 70* | 0.3
O=C(CN1CCOCC1)OCCCc1ccccc1 | 1.1 | 1.2 | -14 | 66* | 0.3
CCOC(=O)c1[nH]c2ccc(OCC)cc2c1NC(=O)CN1CCN(c2ccccn2)CC1 | 0.9 | 1 | 5 | 12 | 0.9
COc1ccc(-c2csc(NCc3ccco3)n2)cc1C | 0.4 | 1 | 62* | 81* | 0.2
CN(C)S(=O)(=O)c1ccc(C(=O)OCC(=O)c2ccc(OC(F)F)cc2OC(F)F)cc1 | 0.5 | 1.2 | 48 | 86* | 0.1
CCOC(=O)c1cnc(SC2CC(=O)N(c3ccc(C)cc3)C2=O)nc1N (centres undefined) | 0.8 | 0.9 | 23 | -3 | 1
COc1cccc(C2CC(c3ccccc3C)n3nc(N)nc3N2)c1 (centres undefined) | 0.9 | 1 | 6 | 36 | 0.6
CCc1c(C)nc(SCCOc2ccc(OC)cc2)[nH]c1=O | 0.4 | 1.1 | 62* | 66* | 0.3
Cc1ccc([N+](=O)[O-])cc1N=C(c1cccc(Br)c1)N1CCOCC1 | 0.5 | 1.2 | 52* | 64* | 0.4
Cc1ccc(OCC(=O)N2CCN(C(=O)c3cccs3)CC2)cc1 | 0.9 | 1 | 6 | 18 | 0.8
Cc1ccc(N=Nc2c(C)[nH][nH]c2=O)c(C)c1 | 0.7 | 0.8 | 27 | 30 | 0.7
Cc1ccc(OCC(=O)N(C)CCc2ccccn2)cc1 | 0.9 | 0.9 | 6 | 39 | 0.6
CSc1nc(Sc2ccccc2Cl)c2ccccc2n1 | 1 | 1 | -5 | -6 | 1.1
O=C(NC1=NCCS1)c1csc2ccccc12 | 1.1 | 1 | -12 | 44 | 0.6
SMILES | CYP2C9 activ | PLAP activator | CYP2C9 inh | CYP2C19 inhib | CYP2C19 act
Cn1c(=O)c2cc(S(=O)(=O)NC(C(=O)NCc3ccccn3)c3ccccc3)ccc2n(C)c1=O (centres undefined) | 1 | 1 | 2 | -3 | 1
Cc1c(C)n(C(=O)CSc2ncn[nH]2)c2ccccc12 | 1.2 | 1.8 | -24 | 59* | 0.4
O=C(CSc1cn(CCNC(=O)c2cccs2)c2ccccc12)NCc1ccccc1 | 0 | 1.1 | 98* | 86* | 0.1
CC(C)CN(C#N)c1nc(N2CCOCC2)nc(N2CCOCC2)n1 | 0.5 | 1.1 | 51* | 20 | 0.8
O=C(NCCN1CCOCC1)c1ccncc1 | 0.9 | 1.1 | 15 | 81* | 0.2
COc1cccc(-c2cc(C(=O)NCCc3ccccc3)no2)c1 | 0.8 | 0.9 | 20 | 12 | 0.9
N#Cc1nc(-c2ccccc2F)oc1NC1CCCCC1 | 0.7 | 1 | 28 | 33 | 0.7
COc1ccc(OC)c2c(C)cc(N3CCN(C(=O)c4ccc(F)cc4)CC3)nc12 | 0.8 | 1.6 | 19 | 3 | 1
O=C(c1ccc(S(=O)(=O)N2CCC(c3nc4ccccc4[nH]3)CC2)cc1)N1CCOCC1 | 0.6 | 1 | 35 | 47 | 0.5
CN(C)S(=O)(=O)c1ccc2c(c1)C(CC(=O)O)OC2=O (centres undefined) | 1 | 0.9 | -1 | -5 | 1.1
COC(=O)Cc1ccc2c3ccccc3n(C)c2c1 | 1 | 1 | 4 | 71* | 0.3
O=C(Nc1nc(-c2ccccc2)cs1)C1COc2ccccc2O1 (centres undefined) | 0.7 | 1.1 | 35 | 23 | 0.8
CCCCCC(=O)Nc1ccc(N2CCN(CC)CC2)c(Cl)c1 | 0.3 | 0.8 | 67* | 13 | 0.9
CC(C)CCn1c(=O)c2ccccc2n2c(COC(=O)c3ccc(S(=O)(=O)N(C)C)cc3)nnc12 | 1 | 1 | 1 | 4 | 1
Cc1cc(C(=O)CSc2ccc(F)cc2)cc(C)c1OC(=S)N(C)C | 0.2 | 1 | 81* | 94* | 0.1
COc1ccccc1C1/C(=C(/O)c2ccccc2)C(=O)C(=O)N1CC(C)O (centres undefined) | 1 | 1.1 | 5 | -4 | 1
CC1(C)Cc2c(C#N)c(OCC(=O)c3ccc(Cl)cc3)nc(-c3ccoc3)c2CO1 | 0.6 | 0.9 | 38 | 79* | 0.2
Cc1cc(C)cc(OCC(=O)Nc2cccc(-c3nnc(-c4ccco4)o3)c2)c1 | 0.2 | 1.1 | 80* | 67* | 0.3
Cn1c(SCC(=O)N/N=C/c2cccs2)nc2ccccc21 | 2* | 1 | -101 | 43 | 0.6
CC1=C(C(=O)OCC2CCCO2)C(c2ccncc2)C2=C(CCCC2=O)N1 (centres undefined) | 0.5 | 1.1 | 48 | 75* | 0.2
CCCCNC(=O)c1ccc(CS(=O)(=O)c2cccc(C(F)(F)F)c2)o1 | 1.3 | 0.8 | -30 | 71* | 0.3
Cc1cc(=O)oc2cc(OC(C)C(=O)N3CCCc4ccccc43)ccc12 (centres undefined) | 0.2 | 1.1 | 84* | 38 | 0.6
O=C(COC(=O)[C@H](Cc1ccccc1)NS(=O)(=O)c1ccccc1F)NC1CCCCC1 | 0.5 | 1.6 | 46 | 17 | 0.8
CC(C)CC(OC(=O)c1cccs1)C(=O)NCc1ccco1 (centres undefined) | 0.6 | 1.3 | 40 | 44 | 0.6
O=C(CCCN1C(=O)c2ccccc2C1=O)N1CCc2ccccc2C1 | 0.9 | 1.1 | 13 | 50* | 0.5
